# The list is not random: actives were taken first. Their share in the collection is about 6.1%.
# D1 agonist – Allosteric Agonists of the Human D1 Dopamine Receptor: qHTS; D(1A) dopamine receptor (Homo sapiens), P21728; HEK293 T-REx D1 cells, calcium flux, agonist mode; activation, % at 2 µM; hit rate 1% among 360,000; AID 504660, 2011; in the data active = activation above about 30%
#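 Tetracycline-induced HEK293 TREx D1 cells, force-coupled to calcium signalling, were dye-loaded with a no-wash calcium kit. Compound was pin-added after a 10 s baseline. Fluorescence was read kinetically at 1 cycle/s for 180 s, with calcium rises flagged as agonism.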
# DRD3 antagonist – qHTS of D3 Dopamine Receptor Antagonist: qHTS. D3R cells, DiscoveRx beta-arrestin luminescence, antagonist mode; active compounds read low. max response, negative = inhibition, %. hit rate 2.5% among 360,000. AID 652054, 2013; in the data active = max response below about -50%; inconclusive = no clear call, values can overlap the other calls
# Target sequence (P35462 whole entry, looked up): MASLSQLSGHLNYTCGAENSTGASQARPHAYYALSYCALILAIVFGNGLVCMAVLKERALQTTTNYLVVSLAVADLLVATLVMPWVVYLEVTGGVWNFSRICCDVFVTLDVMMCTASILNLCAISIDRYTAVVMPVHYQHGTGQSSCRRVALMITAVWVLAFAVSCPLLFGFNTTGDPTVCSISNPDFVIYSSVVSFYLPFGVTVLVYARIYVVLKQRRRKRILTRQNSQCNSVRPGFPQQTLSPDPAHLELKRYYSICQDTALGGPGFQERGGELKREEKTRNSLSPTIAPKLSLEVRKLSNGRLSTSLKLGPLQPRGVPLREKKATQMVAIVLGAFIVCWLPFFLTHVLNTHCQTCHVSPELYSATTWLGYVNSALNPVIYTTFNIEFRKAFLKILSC
#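 Cells plated overnight at 1500 cells/well, then exposed to library compounds with dopamine controls for 90 minutes at 37 degrees C. DiscoveRx reagent added for 30–60 minutes at room temperature; luminescence read, quantitative HTS format.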
# D1 antagonist – Antagonist of Human D 1 Dopamine Receptor: qHTS; D(1A) dopamine receptor (Homo sapiens), P21728; HEK293 TREx D1 cells, calcium flux, dopamine EC80; active compounds read low; activity change, negative = inhibition, % at 10 µM; hit rate 3.2% among 360,000; AID 504652, 2011; in the data active = activity change below about -30%
#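 Tetracycline-induced HEK293 Trex D1 cells, force-coupled to calcium, dye-loaded; compounds added and read 180 s, then EC80 dopamine added and calcium flux tracked kinetically another 180 s.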
# D3 ag – qHTS of D3 Dopamine Receptor Agonist: qHTS; D(3) dopamine receptor (Homo sapiens), P35462; D3R DiscoveRx beta-arrestin cells, luminescence, 90 min; max activation, %; hit rate 0.58% among 410,000; AID 652048, 2013; in the data active = max activation above about 30%
#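 Agonist mode: compounds and dopamine controls were applied to plated cells for 90 min at 37 degrees C after an overnight attachment at 1500 cells/well. Luminescent read-out followed 30 - 60 minutes at room temperature with DiscoveRx detection reagent.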
# D1 potentiator – Potentiators of Human D1 Dopamine Receptor: qHTS. HEK293 TREx D1 cells, calcium flux, dopamine EC20 potentiation. potentiation, % at 10 µM. hit rate 0.036% among 360,000; in the data active = potentiation above about 30%
# A number is an active result; i = inactive; ? = inconclusive; nt = no result given.
SMILES,D1 agonist,DRD3 antagonist,D1 antagonist,D3 ag,D1 potentiator
CCc1cccc(-n2c(C)nc3c(cnn3-c3ccc(C)c(C)c3)c2=O)c1,i,nt,i,i,i
O=C(C1CCN(S(=O)(=O)Cc2ccccc2)CC1)N1CCN(c2ccccc2)CC1,i,nt,-61,i,i
CCOC(=O)c1oc2cc(O)ccc2c(=O)c1-c1ccccc1OC,i,-61,i,i,i
C/C(=N\NC(=O)CSc1nc2ccccc2o1)c1cccc(O)c1,i,i,-35.3,i,i
O=C(NCC1CCCO1)c1ccc(S(=O)(=O)Nc2ccccc2F)cc1 (stereo unspecified),i,i,-37.6,i,i
COc1cc(NC(=O)CN(C)C2CCCCC2)c(C)cc1[N+](=O)[O-],i,i,-74,i,i
O=C(Cc1nnc(CNC(=O)c2ccccc2)s1)Nc1ccc(C(F)(F)F)cc1Cl,i,nt,i,nt,i
CCOc1ccc(Nc2oc(/C=C/c3cc(OC)c(OC)c(OC)c3)nc2C#N)cc1,i,nt,i,i,i
COc1ccc(-c2cc(-c3ccccc3)no2)cc1,i,i,i,35,i
COCCNC(=O)c1ccc(C2SCC(=O)N2Cc2ccco2)cc1 (stereo unspecified),i,i,i,i,i
COc1ccc(CC(=O)Nc2c(C(=O)Nc3ccccc3F)oc3ccccc23)cc1,i,nt,i,i,i
Cc1ccc(CSc2nc3c(cc2C#N)CCC3)cc1,i,i,-35,i,i
Cc1ccc(-c2cc(C(F)(F)F)c(C#N)c(SCC(=O)Nc3ccccc3F)n2)cc1,72,nt,i,i,i
Cc1cc(C)cc(NC(=O)c2cn3c4c(ccc(Cl)c4c2=O)OC(C)C3)c1 (stereo unspecified),i,nt,i,i,i
COc1ccc(C2=CC(c3ccccc3Cl)n3nc(-c4ccc(C)cc4)nc3N2)cc1 (stereo unspecified),i,nt,i,i,i
Cc1ccc(N=Cc2c(O)n(-c3ccc4c(c3)OCO4)c(=O)c3ccccc23)cc1,i,-59,i,i,i
Cc1ccc2c(c1)C(=O)C(=O)N2Cc1ccc(C(F)(F)F)cc1,nt,-51,nt,i,nt
Cc1ccc(CN2CCN(Cc3ccc(-n4cccn4)cc3C)CC2CCO)cc1 (stereo unspecified),i,?,i,i,i
Cc1ccc(Nc2nc(-c3ccncc3)nc3ccccc23)cc1,i,i,i,i,i
Cc1cc(C)n(-c2nc3nonc3nc2Nc2cccc(C)c2C)n1,i,i,-32,i,i
CC(C)OCCCNC(=O)CN1C(=O)c2cccnc2Sc2ccccc21,i,nt,i,i,i
Cc1ccc(C2CC(=O)N(Cc3ccccc3F)c3c2c(C)nn3-c2nc(C)cc(C)n2)cc1 (stereo unspecified),i,nt,i,i,i
CCOC(=O)c1c(NC(=O)C2CCCCC2)sc2c1CCN(C(C)C)C2,i,-60,i,i,i
N[C@@H](C(=O)N[C@@H]1C(=O)N2C(C(=O)O)=C(Cl)CC[C@H]12)c1ccccc1,nt,nt,nt,i,nt
CCOC(=O)c1[nH]c(C)c(CCC(=O)Nc2ccc(Br)c(C)c2)c1C,i,nt,i,i,i
SMILES,D1 agonist,DRD3 antagonist,D1 antagonist,D3 ag,D1 potentiator
COc1ccc2c(c1)c(N1CCCC1=O)c(C(=O)Nc1cc(C)c(Cl)cc1OC)n2C,i,nt,i,i,i
CC[C@@]1(C(=O)OC)N[C@H](CN(C)S(=O)(=O)c2ccc(OC)cc2)[C@@H]2C(=O)N(C)C(=O)[C@@H]21,nt,i,nt,i,nt
Cc1cc(NC(=O)Nc2cccc(Cl)c2)n(-c2ccccc2)n1,i,i,i,i,i
CCOC(=O)C1CCCN(Cc2ccccc2C)C1 (stereo unspecified),i,-64,i,i,i
Cc1ccn2c(Nc3ccc(C(C)C)cc3)c(-c3cccs3)nc2c1,i,nt,i,i,i
OC(C#CCN1CCCCCC1)(c1ccccc1)c1cccnc1 (stereo unspecified),i,-64,i,i,i
CCOc1ccc(NC(=O)CC2C(=O)N(c3ccc(F)cc3)C(=O)N2CCc2sccc2C)cc1 (stereo unspecified),i,nt,i,i,i
